Growth data for eight molecules are collected here from PubChem BioAssay (NCI).

The structures appear in SMILES notation. This is part of a sample that, as a whole, favours compounds with a hit. Of some 83,000 tested, about 20% had one in any assay.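 For each line, cells grew in 96-well plates with the test compound present at a single concentration for 48 hours.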 A number with no mark means an inactive call. Active and inactive are the calls of the source. The calls were made as follows: active = growth percent below 10; inactive = the rest.

Among the test systems are SK-MEL-2 melanoma; EKVX NSCLC; SN12C renal; UO-31 renal; TK-10 renal; ACHN renal; CAKI-1 renal; A498 renal; CCRF-CEM leukemia; MOLT-4 leukemia; SR leukemia; RPMI-8226 leukemia; OVCAR-8 ovarian; OVCAR-5 ovarian; OVCAR-4 ovarian; SK-OV-3 ovarian; IGROV1 ovarian; OVCAR-3 ovarian; HS 578T breast; NCI/ADR-RES ovarian.
Holding throughout (assay): NCI-60 one-dose screen, 48 h (100 = growth as untreated, 0 = no growth, -100 = all killed)
What all share (settings): 10 µM unless noted

Take `Nc1c(C(=O)c2ccc(Cl)cc2)sc(Nc2ccccc2)c1-c1nc2ccccc2s1`: the growth was 38.5% in the assay on SK-MEL-2 melanoma; 59.9% with EKVX NSCLC; 82.6% in the assay with SN12C renal; 19.3% in the assay on UO-31 renal; -13.3% (active) with TK-10 renal; 26.2% with ACHN renal. Moreover, the growth was 25.2% with CAKI-1 renal; 46.2% with A498 renal; 60.3% in the assay on CCRF-CEM leukemia; 76.5% with MOLT-4 leukemia; 33.2% in the assay with SR leukemia; 28.3% with RPMI-8226 leukemia. Moreover, the growth is 23% in the assay with OVCAR-8 ovarian; 46.4% in the assay on OVCAR-5 ovarian; -9.61% (active) in the assay with OVCAR-4 ovarian; -0.592% (active) in the assay on SK-OV-3 ovarian; 29.1% with IGROV1 ovarian; 4.1% (active) in the assay on OVCAR-3 ovarian. The growth was 32.4% with HS 578T breast and 18.8% in the assay on NCI/ADR-RES ovarian.

With `C=C(C)[C@@H]1CC[C@]2(COCCCNCCCN)CC[C@]3(C)[C@H](CC[C@@H]4[C@@]5(C)CC[C@H](OCCCN)C(C)(C)[C@@H]5CC[C@]43C)[C@@H]12`, the growth was 92.6% in the assay with SK-MEL-2 melanoma; 47.6% in the assay with EKVX NSCLC; -83.1% (active) in the assay on SN12C renal; 38.9% in the assay with UO-31 renal; -10.4% (active) in the assay on TK-10 renal; -72.4% (active) in the assay with ACHN renal. Besides, the growth was 51.9% with CAKI-1 renal; 90.3% in the assay with A498 renal; -37.8% (active) with CCRF-CEM leukemia; -15.6% (active) in the assay on MOLT-4 leukemia; -49.2% (active) in the assay with SR leukemia; -51.7% (active) in the assay on RPMI-8226 leukemia. The growth is -66.3% (active) in the assay on OVCAR-8 ovarian; -49% (active) with OVCAR-5 ovarian; -79.4% (active) with OVCAR-4 ovarian; 102% in the assay with SK-OV-3 ovarian; -81.1% (active) with IGROV1 ovarian; 47.8% in the assay on OVCAR-3 ovarian. Also, the results for the growth with HS 578T breast and in the assay with NCI/ADR-RES ovarian were 87.4% and -80.2% (active), respectively.

`O=C(c1ccc(F)cc1)C1CCN(CCn2c(=O)[nH]c3ccccc3c2=O)CC1`: the growth with SK-MEL-2 melanoma is 106%; with EKVX NSCLC, 89.3%; with SN12C renal it was 105%; in the assay with UO-31 renal it was 64.6%; in the assay with TK-10 renal, 105%; in the assay with ACHN renal, 94.8%. Further, the growth is 84.2% in the assay with CAKI-1 renal; 118% in the assay with A498 renal; 101% in the assay on CCRF-CEM leukemia; 95.5% with MOLT-4 leukemia; 99.9% in the assay on SR leukemia; 104% in the assay on RPMI-8226 leukemia. The growth was 103% in the assay with OVCAR-8 ovarian; 99.9% in the assay on OVCAR-5 ovarian; 109% with OVCAR-4 ovarian; 102% in the assay with SK-OV-3 ovarian; 111% in the assay on IGROV1 ovarian; 96.9% in the assay with OVCAR-3 ovarian. Also, the growth with HS 578T breast was 108%; in the assay on NCI/ADR-RES ovarian, 102%.

With `CC(=O)Oc1ccccc1C(=O)N(Cc1ccc2c(Cl)cc(Cl)c(O)c2n1)c1ccccc1`, the growth with SK-MEL-2 melanoma is 66.7%; in the assay with EKVX NSCLC, 37.4%; with SN12C renal, 46.8%; in the assay on UO-31 renal it was 29.9%; in the assay with TK-10 renal it was 81.3%; in the assay on ACHN renal it was 33.8%. Further, the growth is 38.9% in the assay with CAKI-1 renal; 57.6% in the assay with A498 renal; 31.3% in the assay with CCRF-CEM leukemia; 38.7% in the assay on MOLT-4 leukemia; 39.7% in the assay with SR leukemia; 36.1% with RPMI-8226 leukemia. Moreover, the growth is 34.9% in the assay on OVCAR-8 ovarian; 77.2% in the assay with OVCAR-5 ovarian; 36.2% with OVCAR-4 ovarian; 64.5% in the assay on SK-OV-3 ovarian; 42.8% with IGROV1 ovarian; 40.9% in the assay with OVCAR-3 ovarian. Further, the figures for the growth in the assay with HS 578T breast and in the assay on NCI/ADR-RES ovarian were 76.5% and 8.97% (active), respectively.

Take `CN1CC(c2ccccc2)C(C(=O)c2ccc(Br)cc2)C12C(=O)Nc1ccccc12` (stereo not given): the growth was 99.2% with SK-MEL-2 melanoma; 91.8% with EKVX NSCLC; 94.5% with SN12C renal; 65.9% in the assay with UO-31 renal; 109% with TK-10 renal; 100% in the assay with ACHN renal. Also, the growth in the assay with CAKI-1 renal was 63.2%; with A498 renal, 105%; with CCRF-CEM leukemia it was 102%; in the assay with MOLT-4 leukemia it was 92.1%; with SR leukemia, 97%; in the assay with RPMI-8226 leukemia it was 88.2%. For the same molecule, the growth is 98.8% in the assay on OVCAR-8 ovarian; 98.9% in the assay with OVCAR-5 ovarian; 96.3% with OVCAR-4 ovarian; 93.6% with SK-OV-3 ovarian; 79.7% in the assay on IGROV1 ovarian; 101% in the assay with OVCAR-3 ovarian. For the same molecule, the growth in the assay with HS 578T breast was 94.2%; in the assay with NCI/ADR-RES ovarian it was 79.7%.

As to `CS(=O)(=O)c1cccc(Nc2ncc3cc(-c4ccccc4Cl)ccc3n2)c1`, the growth is -25.6% (active) with SK-MEL-2 melanoma; 23.9% with EKVX NSCLC; 11% in the assay with SN12C renal; -3.98% (active) in the assay with UO-31 renal; 19.5% with TK-10 renal; 2.93% (active) in the assay on ACHN renal. Also, the growth with CAKI-1 renal is 9.3% (active); with A498 renal it was 5.57% (active); with CCRF-CEM leukemia, 9.21% (active); in the assay on MOLT-4 leukemia it was 5.83% (active); in the assay on SR leukemia, 0.145% (active); with RPMI-8226 leukemia, 1.72% (active). Besides, the growth in the assay on OVCAR-8 ovarian is 11.3%; in the assay with OVCAR-5 ovarian, 32.2%; in the assay with OVCAR-4 ovarian, 39%; with SK-OV-3 ovarian it was -2.26% (active); with IGROV1 ovarian, 4.09% (active); in the assay on OVCAR-3 ovarian, 22.1%. For the same molecule, the growth in the assay on HS 578T breast was 3.45% (active); in the assay on NCI/ADR-RES ovarian, -1.15% (active).

On to `Oc1ccc(C2OCCO2)c2cccnc12`, for which the growth in the assay with SK-MEL-2 melanoma is 70.4%; in the assay on EKVX NSCLC it was 78.4%; in the assay with SN12C renal it was 49.1%; in the assay with UO-31 renal it was 45%; in the assay on TK-10 renal, 95.5%; in the assay with ACHN renal, 67.5%. Moreover, the growth with CAKI-1 renal was 105%; in the assay with A498 renal, 88.2%; with CCRF-CEM leukemia it was 13.5%; in the assay on MOLT-4 leukemia, 20.5%; in the assay with SR leukemia it was 31.8%; in the assay with RPMI-8226 leukemia, 29.6%. Besides, the growth in the assay on OVCAR-8 ovarian was 24.6%; in the assay on OVCAR-5 ovarian it was 59.3%; with OVCAR-4 ovarian, 15.3%; in the assay with SK-OV-3 ovarian, 93.5%; with IGROV1 ovarian it was 74.2%; in the assay with OVCAR-3 ovarian, 4.41% (active). Moreover, the growth in the assay on HS 578T breast was 76.4%; in the assay on NCI/ADR-RES ovarian, 27.5%.

For the molecule `CCOC(=O)c1cc(C(=O)c2cc(OC)cc(OC)c2)n2ncccc12`, the growth is 19.3% in the assay on SK-MEL-2 melanoma; 49.7% with EKVX NSCLC; 44.8% in the assay on SN12C renal; 47.8% in the assay with UO-31 renal; 63.9% with TK-10 renal; 53.2% with ACHN renal. For the same molecule, the growth in the assay with CAKI-1 renal is 34.1%; with A498 renal, -3.04% (active); in the assay on CCRF-CEM leukemia, 24%; with MOLT-4 leukemia, 32.6%; in the assay on SR leukemia it was 32.3%; in the assay with RPMI-8226 leukemia it was 28.9%. Also, the growth is 38.2% in the assay on OVCAR-8 ovarian; 92.2% in the assay with OVCAR-5 ovarian; 71.4% with OVCAR-4 ovarian; 19.6% in the assay on SK-OV-3 ovarian; 56.4% with IGROV1 ovarian; 0.928% (active) in the assay on OVCAR-3 ovarian. The growth in the assay on HS 578T breast was 31.5%; with NCI/ADR-RES ovarian it was 7.11% (active).
